# From PubChem BioAssay
# Calls of active or inactive are those of the source.
# Legend:
# [1] = tested on: Plasmodium falciparum Sir2 (PF13_0152, Sir2A); experiment: Plasmodium falciparum Sir2A binding compounds – biochemical, small-molecule microarray, 635 nm fluorescence, primary screen (AID 1098); conditions: fluorescence 635 nm, higher = more signal;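 further: score merges spot fluorescence intensity with its signal-to-noise ratio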
# [2] = probe aDKK1 binding to arrayed compounds – biochemical, biotinylated probe, 635/667 nm fluorescence, primary screen (AID 1099); conditions: small-molecule microarray, higher = more signal;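 further: score merges 667nm spot fluorescence with signal to noise across triplicate slides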
# [3] = probe aCHRDL2 binding to arrayed compounds – biochemical, biotinylated probe, 635/667 nm fluorescence, primary screen (AID 1100); conditions: small-molecule microarray, higher = more signal
# [4] = change in splice reporter luminescence, either direction, cell-based, HEK293, spliceosome inhibition project, primary screen (AID 1101); conditions: HEK293 splicing luciferase reporter, 24 h, higher = more signal, called active from +8 up or from −8 down;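 further: HEK293 cells carrying a splicing-competent luciferase reporter gene; test concentration not given here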
# [5] = molecular target: Fibroblast growth factor 10 (Homo sapiens) (UniProt O15520); experiment: compounds binding fibroblast growth factor 10 – biochemical, small-molecule microarray, 635 nm fluorescence, primary screen (AID 1102); conditions: FGF10 binding, fluorescence 635 nm, higher = more signal
# [6] = tested on: glycogen synthase kinase-3 (GSK3A per assay name; protocol says GSK3B); experiment: compounds binding glycogen synthase kinase-3 – biochemical, small-molecule microarray, 635 nm fluorescence, GSK3A, primary screen (AID 1103); conditions: fluorescence 635 nm, higher = more signal; further: the record names both GSK3A and GSK3B
# [7] = molecular target: Epidermal growth factor receptor (Homo sapiens) (UniProt P00533); experiment: compounds binding epidermal growth factor receptor – biochemical, small-molecule microarray, 635 nm fluorescence, primary screen (AID 1104); conditions: EGFR binding, higher = more signal;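 further: score merges 667 nm emission intensity with spot signal to noise over triplicate slides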
# [8] = molecular target: Follistatin-related protein 3 (Homo sapiens) (UniProt O95633); experiment: compounds binding follistatin-related protein 3 – biochemical, small-molecule microarray, 635 nm fluorescence, primary screen (AID 1105); conditions: FSTL3 binding, higher = more signal;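 further: score merges emission near 667 nm and signal to noise per printed spot across three slides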
# [9] = molecular target: Dickkopf-related protein 1 (Homo sapiens) (UniProt O94907); experiment: small molecules binding DKK1 protein – biochemical, small-molecule microarray, 635 nm fluorescence scan, primary screen (AID 1106); conditions: higher = more signal;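 further: score merges emission near 667 nm with signal to noise over three replicate slides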
# [10] = tested on: Inhibin beta A chain (activin A); experiment: small molecules binding activin A – biochemical, small-molecule microarray, 635 nm fluorescence scan, primary screen (AID 1107); conditions: INHBA, higher = more signal;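 further: mouse activin A protein probed at 4.33 µg/mL on printed slides; score merges bound-protein fluorescence near 667 nm with spot signal-to-noise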
# [11] = tested on: Human papillomavirus type 1a protein E7 (residues 44-93); experiment: small molecules binding HPV E7 44-93 – biochemical, small-molecule microarray, residues 44-93, 635 nm fluorescence, primary screen (AID 1108); conditions: fluorescence 635 nm, higher = more signal;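 further: E7 fragment applied at 1 µg/mL in TBST for 1 h at 4 C; score combines spot fluorescence with its signal to noise ratio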
# [12] = hepatitis C replication reporter changes, two-sided – Huh7 cells, luciferase reporter, HCV replication inhibitor project, primary screen (AID 1109); conditions: Huh7 HCV replicon luciferase reporter, 48 h; higher = more signal;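 further: huh7 hepatoma cells harbouring a luciferase neomycin HCV replicon reporter; luciferase luminescence as measure of HCV replicon replication; test concentration not given here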
# [13] = molecular target: Left-right determination factor 2 (Homo sapiens) (UniProt O00292); experiment: small molecules binding LEFTY2 protein – biochemical, small-molecule microarray, 635 nm fluorescence scan, primary screen (AID 1110); conditions: higher = more signal
# [14] = molecular target: Calmodulin-1 (Homo sapiens) (UniProt P0DP23); experiment: small molecules binding calmodulin-1 with EGTA – biochemical, small-molecule microarray, Cy5-labelled CALM1, profiling panel (AID 1111); conditions: Cy5-CALM1 binding fluorescence, higher = more signal;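 further: labelled calmodulin applied in Tris saline Tween buffer holding calcium plus EGTA and DTT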
# [15] = molecular target: Calmodulin-1 (Homo sapiens) (UniProt P0DP23); experiment: small molecules binding Ca-loaded calmodulin-1 – biochemical, small-molecule microarray, Cy5-labelled CALM1, plus calcium, artefact control for SMM control-protein annotation, profiling panel (AID 1112); conditions: Cy5-CALM1 binding fluorescence, higher = more signal;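 further: score merges spot fluorescence with signal to noise from triplicate slides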
# [16] = probe aWnt5a binding to arrayed compounds – biochemical, biotinylated probe, 635/667 nm fluorescence, primary screen (AID 1113); conditions: small-molecule microarray, higher = more signal;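 further: score merges 667 nm fluorescence intensity with signal-to-noise per printed feature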
# [17] = probe aShh binding to arrayed compounds – biochemical, biotinylated probe, 635/667 nm fluorescence, primary screen (AID 1114); conditions: small-molecule microarray, higher = more signal;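 further: probe is biotin-labelled aShh protein from a stem cell growth factor screen; measures binding of labelled protein to compounds printed on the slide; score merges feature fluorescence at 667 nm with signal-to-noise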
# [18] = probe aNog binding to arrayed compounds – biochemical, biotinylated probe, 635/667 nm fluorescence, primary screen (AID 1115); conditions: small-molecule microarray, higher = more signal;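 further: probe is biotinylated aNog protein used at 0.15 µg/mL for 1 h at 4 C; z-score combines 667 nm fluorescence of each spot with its signal to noise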
# [19] = molecular target: Torsin-1A-interacting protein 1 (Homo sapiens) (UniProt Q5JTV8); experiment: compound microarray binding of lysate hLAP1 – cell lysate, small-molecule microarray, COS7 lysate, 635/667 nm fluorescence, primary screen (AID 1116); conditions: 635 nm fluorescence, higher = more signal
# [20] = molecular target: Alpha-bungarotoxin (Bungarus multicinctus) (UniProt P60615); experiment: compounds binding labelled alpha-BTX control protein – biochemical, small-molecule microarray, Alexa647 label, 635/667 nm fluorescence, artefact control for SMM control protein annotation, profiling panel (AID 1117); conditions: alpha-BTX-A647 binding fluorescence, higher = more signal
# Sequence of Alpha-bungarotoxin (Bungarus multicinctus) (P60615 whole entry, looked up): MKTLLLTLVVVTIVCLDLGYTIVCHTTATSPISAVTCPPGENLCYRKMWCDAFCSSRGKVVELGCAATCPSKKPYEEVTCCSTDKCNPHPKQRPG
# Sequence of Left-right determination factor 2 (Homo sapiens) (O00292 whole entry, looked up): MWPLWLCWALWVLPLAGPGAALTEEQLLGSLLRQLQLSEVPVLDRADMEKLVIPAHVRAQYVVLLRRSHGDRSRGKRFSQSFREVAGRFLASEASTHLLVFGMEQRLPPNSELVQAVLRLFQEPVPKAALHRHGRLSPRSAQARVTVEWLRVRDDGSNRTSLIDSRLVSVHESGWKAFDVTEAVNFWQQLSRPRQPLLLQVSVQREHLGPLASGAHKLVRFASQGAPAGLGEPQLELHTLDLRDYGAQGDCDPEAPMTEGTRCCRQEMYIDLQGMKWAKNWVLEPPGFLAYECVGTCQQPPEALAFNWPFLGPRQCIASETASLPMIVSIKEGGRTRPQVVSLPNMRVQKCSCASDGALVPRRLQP
# Sequence of Epidermal growth factor receptor (Homo sapiens) (P00533 whole entry, looked up): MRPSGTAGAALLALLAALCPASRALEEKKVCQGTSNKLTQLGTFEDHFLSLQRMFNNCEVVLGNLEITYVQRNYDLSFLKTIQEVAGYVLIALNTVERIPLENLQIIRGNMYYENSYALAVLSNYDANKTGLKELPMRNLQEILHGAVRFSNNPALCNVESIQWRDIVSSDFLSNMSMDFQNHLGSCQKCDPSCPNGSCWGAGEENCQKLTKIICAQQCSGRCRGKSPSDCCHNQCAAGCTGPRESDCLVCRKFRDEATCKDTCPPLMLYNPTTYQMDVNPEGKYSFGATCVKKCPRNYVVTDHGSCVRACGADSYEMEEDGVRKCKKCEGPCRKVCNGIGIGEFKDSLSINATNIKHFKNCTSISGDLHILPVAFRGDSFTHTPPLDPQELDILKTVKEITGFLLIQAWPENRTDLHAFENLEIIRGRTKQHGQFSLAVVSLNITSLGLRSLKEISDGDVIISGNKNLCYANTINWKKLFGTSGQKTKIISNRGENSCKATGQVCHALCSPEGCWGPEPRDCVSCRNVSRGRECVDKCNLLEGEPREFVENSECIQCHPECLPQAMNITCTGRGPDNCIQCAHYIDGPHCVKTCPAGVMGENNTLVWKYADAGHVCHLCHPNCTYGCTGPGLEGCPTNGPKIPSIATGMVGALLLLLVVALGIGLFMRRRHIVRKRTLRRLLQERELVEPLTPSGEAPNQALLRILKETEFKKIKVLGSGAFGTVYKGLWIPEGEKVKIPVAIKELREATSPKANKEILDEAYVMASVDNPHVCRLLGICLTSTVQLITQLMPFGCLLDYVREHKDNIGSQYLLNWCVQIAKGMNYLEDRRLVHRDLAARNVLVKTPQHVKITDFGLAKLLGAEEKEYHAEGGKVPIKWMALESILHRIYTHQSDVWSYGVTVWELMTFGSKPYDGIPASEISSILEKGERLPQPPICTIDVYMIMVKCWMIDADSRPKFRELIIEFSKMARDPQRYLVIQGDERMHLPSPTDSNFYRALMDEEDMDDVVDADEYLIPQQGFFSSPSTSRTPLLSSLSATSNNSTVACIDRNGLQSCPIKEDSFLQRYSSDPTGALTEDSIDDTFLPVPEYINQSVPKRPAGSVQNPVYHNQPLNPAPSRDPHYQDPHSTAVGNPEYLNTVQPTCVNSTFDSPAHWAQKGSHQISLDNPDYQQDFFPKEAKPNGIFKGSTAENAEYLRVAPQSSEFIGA
# Sequence of Follistatin-related protein 3 (Homo sapiens) (O95633 whole entry, looked up): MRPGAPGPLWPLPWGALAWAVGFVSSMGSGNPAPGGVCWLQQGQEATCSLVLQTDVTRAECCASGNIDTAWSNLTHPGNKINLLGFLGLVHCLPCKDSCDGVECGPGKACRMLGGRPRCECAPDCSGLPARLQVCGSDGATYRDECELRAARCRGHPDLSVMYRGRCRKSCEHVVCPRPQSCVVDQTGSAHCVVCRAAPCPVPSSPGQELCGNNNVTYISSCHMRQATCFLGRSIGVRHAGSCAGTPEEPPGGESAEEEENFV
# Sequence of Dickkopf-related protein 1 (Homo sapiens) (O94907 whole entry, looked up): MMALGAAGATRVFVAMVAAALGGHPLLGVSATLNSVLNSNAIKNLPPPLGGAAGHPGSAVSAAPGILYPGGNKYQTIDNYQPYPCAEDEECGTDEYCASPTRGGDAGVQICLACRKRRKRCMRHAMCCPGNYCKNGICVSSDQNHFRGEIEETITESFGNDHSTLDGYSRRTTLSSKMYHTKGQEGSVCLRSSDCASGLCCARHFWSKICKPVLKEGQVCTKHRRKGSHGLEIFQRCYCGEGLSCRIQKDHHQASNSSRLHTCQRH
# Sequence of Torsin-1A-interacting protein 1 (Homo sapiens) (Q5JTV8 whole entry, looked up): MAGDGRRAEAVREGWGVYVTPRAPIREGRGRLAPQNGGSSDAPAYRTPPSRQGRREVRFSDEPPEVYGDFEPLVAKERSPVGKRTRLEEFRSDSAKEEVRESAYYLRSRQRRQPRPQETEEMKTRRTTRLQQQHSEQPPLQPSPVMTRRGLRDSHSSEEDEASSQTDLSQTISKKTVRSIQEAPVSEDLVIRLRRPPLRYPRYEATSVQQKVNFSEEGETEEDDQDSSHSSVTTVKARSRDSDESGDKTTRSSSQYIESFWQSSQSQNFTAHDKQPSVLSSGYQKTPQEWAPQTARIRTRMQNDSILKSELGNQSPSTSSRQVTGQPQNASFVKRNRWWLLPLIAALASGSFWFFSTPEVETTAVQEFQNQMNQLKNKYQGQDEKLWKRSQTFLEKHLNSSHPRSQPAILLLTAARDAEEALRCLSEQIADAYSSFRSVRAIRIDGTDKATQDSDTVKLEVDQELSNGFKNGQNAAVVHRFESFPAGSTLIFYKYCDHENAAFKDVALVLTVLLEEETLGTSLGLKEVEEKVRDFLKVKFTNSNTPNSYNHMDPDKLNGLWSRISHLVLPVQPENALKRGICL
# Sequence of Fibroblast growth factor 10 (Homo sapiens) (O15520 whole entry, looked up): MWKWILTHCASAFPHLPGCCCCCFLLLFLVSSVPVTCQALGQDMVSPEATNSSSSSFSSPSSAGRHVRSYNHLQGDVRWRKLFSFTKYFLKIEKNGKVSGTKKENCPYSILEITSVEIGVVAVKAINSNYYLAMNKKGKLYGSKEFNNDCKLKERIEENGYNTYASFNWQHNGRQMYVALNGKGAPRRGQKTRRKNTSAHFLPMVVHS
Structure (SMILES),composite z-score [1],composite z-score [2],composite z-score [3],z-score [4],composite z-score [5],composite z-score [6],composite z-score [7],composite z-score [8],composite z-score [9],composite z-score [10],composite z-score [11],z-score [12],composite z-score [13],composite z-score [14],composite z-score [15],composite z-score [16],composite z-score [17],composite z-score [18],composite z-score [19],composite z-score [20]
CCOC(=O)C[C@H]1[C@H](OC(=O)c2ccccc2-c2ccccc2)[C@@H](NC(=O)CC(C)C)c2cc(OCCCO)ccc2N1C(=O)Cc1ccc(OC)cc1,0.0681,-0.235,0.0198,-0.284 (inactive),0.215,-0.199,-0.0484,-0.305,-0.239,0.328,-0.0946,-1.25,-0.262,-0.0904,-0.265,-0.0953,0.199,-0.326,0.784,-0.213
CC(C)C(=C=CC[C@H](O)c1ccc(OCCO)cc1)CCO,1.42,0.0229,0.0152,0.0477 (inactive),0.835,0.145,0.0098,0.842,0.296,0.943,1.39,-0.119,0.131,0.219,-0.729,-0.0107,0.163,0.508,0.828,0.663
NC(=O)NCC#Cc1ccc2c(c1)[C@]1(C(=O)N2)[C@H](C(=O)Nc2nc3ccccc3s2)[C@H]2C(=O)O[C@H](c3ccccc3)[C@H](c3ccccc3)N2[C@@H]1c1ccccc1OCCO,1.23,1.83,-0.202,-0.137 (inactive),1.27,0.261,0.997,1.02,1.44,1.08,1.4,-1.33,0.235,1.23,0.579,0.312,-0.0773,2.12,-0.638,2.74
COC(=O)[C@@]1(Cc2ccc(F)cc2)[C@H]2c3cc(C(=O)N(C)C)n(Cc4cc(F)c(F)c(F)c4)c3C[C@H]2CN1C(=O)c1ccccc1,0.931,0.9,1.19,-1.91 (inactive),1.16,0.744,-0.024,1.08,-0.85,0.529,1.32,-2.75,-0.323,1.6,1.01,0.245,0.566,2.27,1.16,1.17
CCc1cccc(NC(=O)O[C@H]2[C@H](OC(=O)Nc3ccccc3-c3ccccc3)[C@@H](OC(=O)Nc3ccccc3-c3ccccc3)[C@@H](OC)O[C@@H]2CO)c1,1.29,0.481,0.648,-2.55 (inactive),1.13,0.954,0.0707,1.38,-0.0897,0.465,1.52,-3.79,0.3,1.71,-0.0011,0.0839,0.432,0.572,1.47,1.53
CC#CC(=O)Oc1ccccc1C=CC(=O)OCC,0.743,-0.223,-0.226,-0.634 (inactive),-0.176,0.0939,0.27,0.104,-0.0092,0.321,0.793,-2.16,0.136,0.0515,-0.27,-0.096,-0.0709,-0.256,0.045,0.115
CCCC[C@H]1OB(O)C[C@H]2C1=C(COC)Cn1c(=O)n(-c3ccccc3)c(=O)n12,-0.0483,-0.383,-0.738,0.271 (inactive),0.516,0.302,0.54,0.517,0.465,0.95,0.039,-0.673,0.358,-0.215,-0.421,-0.0792,-0.0977,0.445,0.0892,0.0547
CCCCCN1CC=CC23O[C@@H]4/C=C\CCC(C)OC(=O)C4[C@H]2C(=O)N(C(C)CO)[C@@H]3C1=O (stereo not given in full),-0.472,-0.225,-0.327,0.304 (inactive),0.171,0.0131,-0.601,-0.0103,-0.23,0.908,0.67,-0.862,-0.441,-0.213,-1.04,-0.175,-0.282,-0.17,-0.537,-0.453
COc1ccc(CCNC(=O)[C@@H]2c3ccccc3C(=O)N(Cc3ccccc3Cl)[C@H]2c2ccc(CO)cc2)cc1,0.489,0.235,0.602,-0.153 (inactive),0.212,0.412,-0.0373,-0.182,0.0477,0.674,1.07,-1.37,0.147,-0.0739,-0.0544,-0.152,0.0611,0.395,0.412,-0.473
O=C(N1CCCCC1)[C@]1(Cc2ccccc2)N=C(c2ccc(OCCCO)cc2)O[C@@H]1c1ccccc1,1.05,0.887,1.08,-0.555 (inactive),0.956,0.669,-0.394,0.512,-0.474,0.99,1.42,-3.4,0.0931,1.48,0.516,0.0744,0.446,0.85,0.252,0.977
COc1cc2c(cc1O)C(c1cccs1)N(C)CC2 (stereo not given),0.0826,-0.287,0.0135,0.153 (inactive),-0.654,-0.995,0.0174,-0.558,-0.332,0.0723,-1.61,0.159,-0.496,-0.705,0.423,-0.126,-0.2,-0.215,-0.205,-0.759
